We go through eight compounds from PubChem BioAssay (Tox21).

A short description of assay [1]: qHTS assay to identify small molecule antagonists of the sonic hedgehog signaling (Shh) pathway (AID 1259369; calls by dose curve; also: nearly all actives have a fitted effect of over 45% in size; also: potency is read from the fitted curve at half-maximal effect). In outline: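 Antagonist mode: compound added to 3T3 Gli1-Luc cells followed by conditioned-medium stimulation, 24 h at 37 C, 5% CO2. Inhibition taken as loss of Gli1-driven luciferase luminescence.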
(In general: In qHTS, concentration-response curves come from the screen itself.)

A short description of assay [2]: qHTS assay to identify small molecule agonists of the androgen receptor (AR) signaling pathway in the presence of an antagonist - cell viability counter screen (AID 1259379).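 Also: MDA-kb2 human breast cancer cells carrying an MMTV luciferase reporter; series mostly up to about 92 µM; nearly all actives have a fitted effect of over 25% in size.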 In outline:
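Cytotoxicity counter-screen run in the same wells as the nilutamide-challenged (3.0 µM final) AR agonist assay in MDA-kb2 cells. Compounds tested at 15 concentrations for 16 h, 37 °C without CO2; CellTiter-Fluor fluorescence read.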

A short description of assay [3]: qHTS assay to identify small molecule agonists of the estrogen receptor beta (ER-beta) signaling pathway - cell viability counter screen (AID 1259380). Also: nearly all actives have a fitted effect of over 30% in size. In outline: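 Cell viability counter screen: CellTiter-Glo luminescence (30 min, room temperature) measured in the same wells as the beta-lactamase readout, after 16 hr compound exposure at 37C of ER-beta-bla HEK293T cells in 2% charcoal-stripped FBS medium.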

Assay [4] in a line: qHTS assay to identify small molecule antagonists of the estrogen receptor beta (ER-beta) signaling pathway - cell viability counter screen (AID 1259382). Also: series mostly up to about 92 µM; nearly all actives have a fitted effect of over 55% in size. In outline:
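Cytotoxicity was measured in the same wells by CellTiter-Glo luminescence after 30 min at room temperature. Cells were ER-beta-bla HEK293T in charcoal-stripped serum, given compound together with 1 nM E2 and incubated 16 h at 37C.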

Assay [5] addresses Estrogen receptor (Homo sapiens) (UniProt P03372). The assay is described as follows: qHTS assay to identify small molecule agonists of the estrogen receptor alpha (ER-alpha) signaling pathway in the presence of an antagonist (AID 1259383; calls by dose curve; also: top concentration of the series differs between compounds; nearly all actives have a fitted effect of over 15% in size). The gist of the method:
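Agonist-mode confirmation run in the presence of 10.0nM (final) ICI-182,780 antagonist. The reporter was ERE-driven luciferase in VM7Luc4E2 cells, grown in charcoal-stripped serum. Cells were exposed to 15-concentration compound series for 22hr, then ONE-Glo luminescence was read.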

The target of assay [6] is Progesterone receptor (Homo sapiens) (UniProt P06401). Briefly: qHTS assay to identify small molecule agonists of the progesterone receptor (PR) signaling pathway (AID 1346784; calls by dose curve; also: nearly all actives have a fitted effect of over 30% in size; also: potency is read from the fitted curve at half-maximal effect). The gist of the method: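 Beta-lactamase reporter read-out: after 16 hr compound treatment at 37C and a further 2 hr at room temperature with LiveBLAzer B/G FRET substrate, fluorescence was measured in PR-UAS-bla HEK 293T cells grown in 2% charcoal-stripped serum.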

Assay [7] in a line: qHTS assay to identify small molecule antagonists of the progesterone receptor (PR) signaling pathway - cell viability counter screen (AID 1346798). Also: series mostly up to about 92 µM; nearly all actives have a fitted effect of over 50% in size. The gist of the method: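 HEK293T PR-UAS-bla, 2% charcoal-stripped FBS; 4 hr pre-plate; cpd + R5020, 16 h 37C; LiveBLAzer read first; then CellTiter-Glo 30 min RT, luminescence.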
Assay [8] in a line: qHTS assay to identify small molecule agonists of the progesterone receptor (PR) signaling pathway - cell viability counter screen (AID 1346799; calls by dose curve; also: nearly all actives have a fitted effect of over 45% in size). In outline:
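Luminescence from CellTiter-Glo, added after the beta-lactamase FRET read in the same wells, gave cytotoxicity in PR-UAS-bla HEK293T cells treated with compounds for 16 hr at 37C.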

Assay [9] can be described thus: qHTS assay to identify small molecule antagonists of the TGF-beta/Smad signaling pathway - cell viability counter screen (AID 1346824). Also: nearly all actives have a fitted effect of over 50% in size. The gist of the method:
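SBE-bla HEK 293T cells, incubated overnight, then compound plus 0.25 ng/mL TGF-beta1 (stock added) for 5 hr at 37 C. Viability was read in the same wells by CellTiter-Glo luminescence after 30 min at room temperature.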

A short description of assay [10]: qHTS assay to identify small molecule agonists of the TGF-beta/Smad signaling pathway - cell viability counter screen (AID 1346829). Also: top concentration of the series differs between compounds; nearly all actives have a fitted effect of over 45% in size. The gist of the method: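 CellTiter-Glo luminescence readout; SBE-bla HEK 293T cells, overnight plating, compound 5 hr at 37 C/5% CO2, then bla substrate 2 hr RT, then CellTiter-Glo 30 min RT.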
Assay [11] concerns the target Thyrotropin-releasing hormone receptor (Homo sapiens) (UniProt P34981). The assay is described as follows: qHTS assay to identify small molecule antagonists of the thyrotropin-releasing hormone receptor (TRHR) signaling pathway (AID 1346877; active = well fitted inhibition curve with a large enough effect in the repeat runs, not every such curve was filed as active; also: series mostly up to about 51 µM). In outline: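 Antagonist mode: after a 5 min room-temperature compound exposure, cells were stimulated with 1 nM (final) TRH. Dye-loaded TRHR-HEK293 cells were used, and calcium-dependent fluorescence was followed for 3 min, with 15-point titrations run in triplicate.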

The target is the same in assay [12]. Briefly: qHTS assay to identify small molecule agonists of the thyrotropin-releasing hormone receptor (TRHR) signaling pathway (AID 1346891; calls by dose curve; also: series mostly up to about 58 µM). In outline:
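Intracellular calcium rise, read as fluorescence every second for 3 min, served as the agonist signal in dye-loaded HEK293 cells expressing TRHR; each compound ran at 15 concentrations in triplicate.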

Assay [13] can be described thus: qHTS assay to identify small molecule agonists or antagonists of the thyroid stimulating hormone receptor (TSHR) signaling pathway - wild type cell line counter screen (AID 1259384; calls by dose curve). In outline:
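Wild-type Hek293 cells, 800/well, 18 h at 37C, then compound with Ro20-1724 for 30 min RT. cAMP by HTRF (cAMP-d2/anti-cAMP cryptate), 1 h RT, fluorescence read. 15 concentrations, triplicates.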

The target of assay [14] is Thyrotropin receptor (Homo sapiens) (UniProt P16473). Briefly: qHTS assay to identify small molecule antagonists of the thyroid stimulating hormone receptor (TSHR) signaling pathway (AID 1259385; calls by dose curve; also: nearly all actives have a fitted effect of over 20% in size; also: potency is read from the fitted curve at half-maximal effect). In outline:
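TSHR-HEK293 cells (800/well) plated 18 h, then compounds with Ro20-1724 and TSH at 1.5 ng/mL final, 30 min at room temperature. cAMP quantified by HTRF (cAMP-d2/anti-cAMP-cryptate, 1 h); 15 concentrations in triplicate.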

A short description of assay [15]: qHTS assay to identify small molecule agonists of the estrogen receptor alpha (ER-alpha) signaling pathway in the presence of an antagonist - cell viability counter screen (AID 1259386). Also: series mostly up to about 92 µM; nearly all actives have a fitted effect of over 30% in size. In outline:
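Compounds tested at 15 concentrations for 22 h at 37C alongside 10.0nM (final) ICI-182,780 antagonist, in VM7Luc4E2 cells grown in phenol red-free, charcoal-stripped medium. Viability read by CellTiter-Fluor fluorescence after 1 h reagent incubation.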

Assay [16] is described as follows: qHTS assay to identify small molecule agonists of the TGF-beta/Smad signaling pathway (AID 1346859; active = well fitted activation curve with a large enough effect in the signal ratio in the repeat runs, not every such curve was filed as active; the % refers to the signal ratio; also: series mostly up to about 77 µM). In outline: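 SBE-bla HEK 293T, 4,000 cells/well, plated o/n; cpd in DMSO, 5 hr, 37 C/5% CO2; B/G FRET substrate 2 hr RT; ex 405, em 460/530 nm.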
For assay [17], the target named is Progesterone receptor (Homo sapiens) (UniProt P06401). The assay is described as follows: qHTS assay to identify small molecule antagonists of the progesterone receptor (PR) signaling pathway (AID 1346795; active = well fitted inhibition curve with a large enough effect in the signal ratio in the repeat runs, not every such curve was filed as active; the % refers to the signal ratio). In outline:
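Read-out is fluorescence from the LiveBLAzer B/G FRET substrate, cleaved by a UAS-controlled beta-lactamase in PR-UAS-bla HEK293T cells after 16 hr exposure to compound plus 1 nM promegestone (final), followed by 2 hr at room temperature.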

For assay [18], the target named is Estrogen receptor beta (Homo sapiens) (UniProt Q92731). Briefly: qHTS assay to identify small molecule agonists of the estrogen receptor beta (ER-beta) signaling pathway (AID 1259377; active = well fitted activation curve with a large enough effect in the signal ratio in the repeat runs, not every such curve was filed as active; the % refers to the signal ratio). The gist of the method: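 HEK293T ER-beta-UAS-bla; 2% charcoal-stripped FBS; cells pre-incubated 6 hr, compound 16 hr, 37C/5% CO2; LiveBLAzer B/G FRET substrate 2 h RT; fluorescence intensity read.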

Assay [19] shares this target. The assay is described as follows: qHTS assay to identify small molecule antagonists of the estrogen receptor beta (ER-beta) signaling pathway (AID 1259378; active = well fitted inhibition curve with a large enough effect in the signal ratio in the repeat runs, not every such curve was filed as active; the % refers to the signal ratio; also: potency is read from the fitted curve at half-maximal effect). In outline: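 ER-beta-UAS-bla HEK293T cells in 2% charcoal-stripped FBS medium treated with compound plus 1nM final 17-beta-estradiol for 16 hr at 37C. Beta-lactamase reporter read by FRET substrate fluorescence after 2 hours at room temperature.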

SMILES strings stand for the structures. Values joined by “and” are separate entries in the source; they are usually repeats but may differ in a detail not shown here. Equal entries are not always repeated. Results filed as inconclusive are left out. Active and inactive are the calls of the source. Unless noted, calls follow the shape of the dose curve; as a rule, active = well fitted curve in the direction sought with a large enough effect in the repeat runs; inconclusive = weak or mixed curves; inactive = no such curve, though single readings can be large; an effect the other way counts as inactive or inconclusive.

Chain of Estrogen receptor (Homo sapiens) (P03372 whole entry, looked up): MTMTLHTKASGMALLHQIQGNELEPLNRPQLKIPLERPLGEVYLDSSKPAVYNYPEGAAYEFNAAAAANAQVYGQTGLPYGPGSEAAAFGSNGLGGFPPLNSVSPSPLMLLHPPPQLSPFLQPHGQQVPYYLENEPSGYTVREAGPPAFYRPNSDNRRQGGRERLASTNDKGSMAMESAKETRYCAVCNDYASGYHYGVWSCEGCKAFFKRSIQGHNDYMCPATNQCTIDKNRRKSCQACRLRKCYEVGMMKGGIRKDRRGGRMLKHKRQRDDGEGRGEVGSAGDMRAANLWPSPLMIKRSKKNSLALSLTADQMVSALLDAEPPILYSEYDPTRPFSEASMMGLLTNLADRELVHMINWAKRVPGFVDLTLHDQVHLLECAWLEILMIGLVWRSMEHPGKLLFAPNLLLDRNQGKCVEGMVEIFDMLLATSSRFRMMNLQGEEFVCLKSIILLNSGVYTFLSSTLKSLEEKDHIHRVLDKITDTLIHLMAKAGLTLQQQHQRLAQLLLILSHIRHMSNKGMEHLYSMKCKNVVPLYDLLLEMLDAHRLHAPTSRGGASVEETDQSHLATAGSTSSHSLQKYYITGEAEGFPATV
Chain of Thyrotropin-releasing hormone receptor (Homo sapiens) (P34981 whole entry, looked up): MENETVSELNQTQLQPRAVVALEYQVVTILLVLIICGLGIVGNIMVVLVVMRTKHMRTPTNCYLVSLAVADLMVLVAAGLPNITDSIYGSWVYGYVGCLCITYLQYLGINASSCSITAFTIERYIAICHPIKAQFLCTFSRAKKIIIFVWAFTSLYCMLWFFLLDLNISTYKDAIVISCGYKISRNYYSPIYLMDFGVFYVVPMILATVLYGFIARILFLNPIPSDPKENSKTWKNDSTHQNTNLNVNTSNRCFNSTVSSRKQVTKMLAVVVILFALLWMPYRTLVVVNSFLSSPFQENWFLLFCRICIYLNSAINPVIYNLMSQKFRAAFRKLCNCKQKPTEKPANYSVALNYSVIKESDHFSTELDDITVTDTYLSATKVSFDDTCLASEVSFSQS
Chain of Estrogen receptor beta (Homo sapiens) (Q92731 whole entry, looked up): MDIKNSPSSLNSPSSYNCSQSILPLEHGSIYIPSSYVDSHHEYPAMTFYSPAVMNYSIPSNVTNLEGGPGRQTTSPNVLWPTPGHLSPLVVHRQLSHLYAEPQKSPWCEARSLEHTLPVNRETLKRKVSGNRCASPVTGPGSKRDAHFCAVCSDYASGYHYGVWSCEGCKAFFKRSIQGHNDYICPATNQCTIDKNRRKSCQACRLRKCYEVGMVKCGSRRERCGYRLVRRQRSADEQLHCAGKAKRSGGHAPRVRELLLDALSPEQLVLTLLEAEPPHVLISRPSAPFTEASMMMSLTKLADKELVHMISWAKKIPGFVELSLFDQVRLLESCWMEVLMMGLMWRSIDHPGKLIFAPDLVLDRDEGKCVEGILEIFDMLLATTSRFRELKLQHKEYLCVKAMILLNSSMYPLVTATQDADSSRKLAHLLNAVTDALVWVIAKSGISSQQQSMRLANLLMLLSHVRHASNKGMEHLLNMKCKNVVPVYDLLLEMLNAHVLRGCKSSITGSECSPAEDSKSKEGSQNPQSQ
Chain of Thyrotropin receptor (Homo sapiens) (P16473 whole entry, looked up): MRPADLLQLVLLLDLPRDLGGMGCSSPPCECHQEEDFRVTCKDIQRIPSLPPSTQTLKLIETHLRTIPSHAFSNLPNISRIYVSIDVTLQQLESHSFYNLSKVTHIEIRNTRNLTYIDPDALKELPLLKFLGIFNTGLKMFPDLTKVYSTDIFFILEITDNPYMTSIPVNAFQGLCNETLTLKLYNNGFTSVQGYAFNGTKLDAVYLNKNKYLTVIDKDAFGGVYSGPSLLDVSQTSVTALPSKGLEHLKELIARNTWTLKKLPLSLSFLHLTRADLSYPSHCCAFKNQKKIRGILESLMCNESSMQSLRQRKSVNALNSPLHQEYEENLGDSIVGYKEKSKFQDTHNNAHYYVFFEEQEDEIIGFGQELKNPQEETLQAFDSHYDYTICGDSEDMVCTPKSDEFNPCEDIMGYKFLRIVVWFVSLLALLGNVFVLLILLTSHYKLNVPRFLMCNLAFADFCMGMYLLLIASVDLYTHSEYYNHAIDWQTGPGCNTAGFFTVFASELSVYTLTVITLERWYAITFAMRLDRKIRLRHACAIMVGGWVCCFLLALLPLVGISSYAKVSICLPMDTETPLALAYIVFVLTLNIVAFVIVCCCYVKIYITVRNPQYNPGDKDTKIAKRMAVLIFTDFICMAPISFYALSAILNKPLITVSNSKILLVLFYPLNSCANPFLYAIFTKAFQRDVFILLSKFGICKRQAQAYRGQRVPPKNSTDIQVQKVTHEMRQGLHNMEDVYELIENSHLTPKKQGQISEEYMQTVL
Chain of Progesterone receptor (Homo sapiens) (P06401 whole entry, looked up): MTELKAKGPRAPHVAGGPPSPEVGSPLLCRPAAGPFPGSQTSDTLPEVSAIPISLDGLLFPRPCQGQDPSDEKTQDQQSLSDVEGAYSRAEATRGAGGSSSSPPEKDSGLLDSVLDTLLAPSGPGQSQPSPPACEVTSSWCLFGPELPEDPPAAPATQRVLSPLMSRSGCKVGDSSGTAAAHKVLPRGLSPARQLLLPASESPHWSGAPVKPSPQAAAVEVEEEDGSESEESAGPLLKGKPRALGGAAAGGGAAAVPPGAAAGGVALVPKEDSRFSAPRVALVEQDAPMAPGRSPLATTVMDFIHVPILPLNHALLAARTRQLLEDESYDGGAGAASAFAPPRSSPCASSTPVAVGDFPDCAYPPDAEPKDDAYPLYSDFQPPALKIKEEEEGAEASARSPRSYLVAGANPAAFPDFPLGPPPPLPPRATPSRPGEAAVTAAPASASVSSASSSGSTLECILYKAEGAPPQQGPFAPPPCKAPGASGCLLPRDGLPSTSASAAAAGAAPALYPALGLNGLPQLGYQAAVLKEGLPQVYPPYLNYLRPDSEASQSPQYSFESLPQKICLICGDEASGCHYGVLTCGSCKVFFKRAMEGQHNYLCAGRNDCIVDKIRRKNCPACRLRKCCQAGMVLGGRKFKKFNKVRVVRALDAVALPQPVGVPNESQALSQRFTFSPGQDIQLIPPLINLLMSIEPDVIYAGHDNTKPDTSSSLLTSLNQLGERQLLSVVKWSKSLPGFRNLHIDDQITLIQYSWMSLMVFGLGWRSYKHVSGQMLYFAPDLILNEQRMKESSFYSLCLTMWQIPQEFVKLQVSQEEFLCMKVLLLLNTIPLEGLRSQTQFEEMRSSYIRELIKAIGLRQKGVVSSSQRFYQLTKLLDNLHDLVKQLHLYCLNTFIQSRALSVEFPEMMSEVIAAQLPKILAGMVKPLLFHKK

Regarding `COc1cc([C@H]2Oc3cc([C@H]4Oc5cc(O)cc(O)c5C(=O)[C@@H]4O)ccc3O[C@@H]2CO)ccc1O`, the Potency in [1] was 19.3 µM (active). Also, the Potency result in assay [2], in [3], in assay [4], in assay [5], in assay [6] and in assay [7] was “inactive” throughout. Moreover, the Potency entry in assay [8], in assay [9], in [10], in assay [11] and in assay [12] was “inactive” throughout.
`CCCCCCCCCCC(CO)CCCCCCCC` (stereo not drawn): the Potency result in [1], in assay [2], in [3], in assay [4], in assay [13] and in [14] was “inactive” each time. Moreover, the Potency entry in assay [15], in assay [7], in [8], in [9] and in assay [10] was “inactive” each time. The call in [16] was inactive.
With `CC(C)(Oc1ccc(Cl)cc1)C(=O)O`, the Potency entry in assay [1], in [2], in [3], in assay [4], in assay [13] and in assay [14] was “inactive” in each case. For the same compound, the Potency entry in assay [6], in [17], in [7], in [8], in assay [9] and in assay [10] was “inactive” each time. In addition, the call in assay [16] was inactive.
With `Cc1cccc(Nc2ccccc2C(=O)O)c1C`, the Potency result in assay [1], in assay [2], in [3], in assay [4], in [15] and in assay [6] was “inactive” throughout. Besides, the Potency result in assay [7], in assay [8], in [9], in [10], in assay [11] and in assay [12] was “inactive” each time. For the same compound, the result in assay [16] was inactive.
For the compound `C[C@]12CC[C@@H]3c4ccc(O)cc4CC[C@H]3[C@@H]1CC[C@H]2O`, the Potency in [1] is 4.94 µM (active) and 4.86 µM (active); in [14] it was 31.2 µM (active). For the same compound, the Potency entry in assay [2], in [13], in assay [15], in [6], in assay [9] and in [10] was “inactive” in each case. In addition, the Potency result in [11] and in [12] was “inactive” each time. The result in assay [16] was inactive.
Turning to `CC(=O)[C@H]1CC[C@H]2[C@@H]3CC=C4C[C@@H](O)CC[C@]4(C)[C@H]3CC[C@]12C`, the Potency entry in assay [18], in assay [2], in [4], in [5], in assay [13] and in [14] was “inactive” throughout. Further, the Potency result in assay [17], in assay [7], in assay [8], in assay [9] and in assay [10] was “inactive” in each case. The Potency in assay [19] was 1.88 µM (active); in [6], 4.85 µM (active). For the same compound, the compound was called inactive in assay [16].
With `Nc1ccc2c(c1)C(=O)c1ccccc1C2=O`, the Potency result in [1], in assay [4], in assay [5], in assay [6], in assay [17] and in [7] was “inactive” in each case. Besides, the Potency result in assay [8], in assay [9], in [10], in assay [11] and in [12] was “inactive” each time. Further, in assay [16], the result was inactive.
Take `COC(=O)c1ccc(C)cc1`: the Potency result in assay [1], in [2], in assay [3], in assay [4], in assay [5] and in assay [13] was “inactive” throughout. Further, the Potency result in assay [14], in assay [6], in assay [17], in assay [7], in [8] and in assay [9] was “inactive” throughout. Moreover, the Potency result in assay [10], in assay [11] and in assay [12] was “inactive” throughout. For the same compound, in [16], the result was inactive.
